The nature of assay [1]: NCI Yeast Anticancer Drug Screen. Data for the rad50 strain (AID 155).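 Also: 0% = growth of vehicle-only cultures of the same strain.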 As to conditions: S. cerevisiae rad50 strain growth inhibition; at 50.0 µM; active compounds read high. The essentials:
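Growth of the mutant yeast was measured after compound exposure and referenced to vehicle-treated cultures.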

Assay [2] in a line: NCI Yeast Anticancer Drug Screen. Data for the mec2-1 strain (AID 157). The following applies: S. cerevisiae mec2-1 strain, at 50.0 µM, active compounds read high. An outline of the steps: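 Vehicle-treated cultures served as reference for growth inhibition of compound-exposed mec2-1 yeast.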
A short description of assay [3]: NCI Yeast Anticancer Drug Screen. Data for the sgs1 mgt1 strain (AID 161).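 Also: 0% = growth of cultures given vehicle only.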 The following applies: S. cerevisiae sgs1 mgt1 strain, at 50.0 µM, active compounds read high. The essentials:
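Inhibition of yeast growth, normalised to vehicle-treated controls, is reported for a strain bearing genetic alterations in DNA damage repair.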

A short description of assay [4]: NCI Yeast Anticancer Drug Screen. Data for the cln2 rad14 strain (AID 165).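 Also: 0% = growth equal to vehicle treated cultures.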 The following applies: S. cerevisiae cln2 rad14 strain, at 50.0 µM, active compounds read high. An outline of the steps: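 Each compound was tested on cln2 rad14 yeast. Inhibition of growth was calculated against vehicle-exposed controls.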
Assay [5] in a line: NCI Yeast Anticancer Drug Screen. Data for the bub3 strain (AID 167). The following applies: S. cerevisiae bub3 mutant strain, at 50.0 µM, active compounds read high. The essentials: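 Whole-cell yeast assay. The mutant strain was incubated with compounds, and growth inhibition was determined by comparison with vehicle-treated cells.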
Assay [6] in a line: NCI Yeast Anticancer Drug Screen. Data for the mlh1 rad18 strain (AID 175). As to conditions: S. cerevisiae mlh1 rad18 strain growth inhibition; at 50.0 µM; active compounds read high. An outline of the steps: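 Vehicle-treated cultures served as the reference for growth inhibition in a yeast strain carrying DNA damage repair alterations exposed to each compound.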

About 79,000 compounds went through this panel and 15% of them were active in at least one assay; those are over-represented in the sample as a whole. A number with no mark means an inactive call. The source made the active and inactive calls. Rule as the data show it: active = growth inhibition above about 70%; inactive = the rest.

For the compound `COC(=O)C(C)OP(=O)(OC(C)C(=O)OC)OC(C)C(=O)OC` (stereo unspecified), the growth inhibition is 0.4% in assay [1]; -3.55% in assay [2]; -4.75% in assay [3]; -4.05% in assay [4]; 15.1% in assay [5]; 2.7% in assay [6].

For the compound `CCCCSc1ccc2n(C)c(-c3ccc(/C=N\NC(=O)c4ccc(C(=O)N/N=C\c5ccc(-c6c[n+]7cc(SCCCC)ccc7n6C)cc5)cc4)cc3)c[n+]2c1`, the growth inhibition was -15.8% in assay [1]; -14.7% in assay [2]; -17.9% in assay [3]; -8.45% in assay [4]; -7.1% in assay [5]; -1.65% in assay [6].

Regarding `CC(=O)OCC(=O)COC(C)=O`, the growth inhibition was -4.95% in assay [1]; -6.35% in assay [2]; -8.4% in assay [3]; 8.5% in assay [4]; -2.2% in assay [5]; -8.55% in assay [6].

As for `OCCSC(SCCO)=C(SCCO)SCCO`, the growth inhibition was 9.85% in assay [1]; -15.7% in assay [2]; -1.55% in assay [3]; -13.2% in assay [4]; 1.35% in assay [5]; 2.75% in assay [6].

Regarding `OCC1NC(COC2OC(CO)C(O)C(O)C2O)C(O)C(O)C1O` (stereo unspecified), the growth inhibition in assay [1] is -17.5%; in assay [2], -14.9%; in assay [3], -19%; in assay [4], 17.1%; in assay [5], -0.25%; in assay [6], -6.25%.

With `S=P(c1ccccc1)(c1ccccc1)C(P(c1ccccc1)c1ccccc1)P(c1ccccc1)c1ccccc1`, the growth inhibition in assay [1] was 47.9%; in assay [2], 49.9%; in assay [3] it was 46.1%; in assay [4], 49.7%; in assay [5], 33.5%; in assay [6], 62%.

On to `O=C(Cn1nnc(N2CCCCC2)n1)N/N=C/c1ccccc1O`, for which the growth inhibition in assay [1] is -29.7%; in assay [2] it was -42%; in assay [3] it was -9%; in assay [4], -10.8%; in assay [5], -9.05%; in assay [6], -29.3%.

As to `O=c1c2ccccc2n2c(-c3ccc(O)cc3)nnc2n1-c1ccccc1`, the growth inhibition in assay [1] was -30.3%; in assay [2], -17.1%; in assay [3] it was 4.4%; in assay [4], 7.75%; in assay [5] it was 1.5%; in assay [6], -14.8%.

On to `COc1cc2c(c3c1c(=S)c1ccccc1n3C)C=CC(C)(C)O2`, for which the growth inhibition in assay [1] is 59.5%; in assay [2] it was 18.9%; in assay [3] it was 86.2% (active); in assay [4], 27.1%; in assay [5] it was 82.7% (active); in assay [6], 78.1% (active).

As for `O=C(Nc1cccc(C(F)(F)F)c1)C(=O)C(C(=O)c1ccc(Cl)c(Cl)c1)C1OC(=O)c2ccccc21` (stereo unspecified), the growth inhibition in assay [1] is 34.9%; in assay [2], 19.2%; in assay [3], -1.35%; in assay [4] it was 63.6%; in assay [5], 45.4%; in assay [6], 37.4%.

`Cc1cc2c(=O)cc(-c3ccncc3)oc2c(C(N)=O)c1C`: the growth inhibition is 14.8% in assay [1]; 4.2% in assay [2]; -12% in assay [3]; -1% in assay [4]; 17.6% in assay [5]; 22.5% in assay [6].

`Cc1c2cnccc2c(C)c2c1c1ccccc1n2CCCCCC#N`: the growth inhibition in assay [1] is 98.8% (active); in assay [2], 99.1% (active); in assay [3], 99.2% (active); in assay [4] it was 98.1% (active); in assay [5], 98.5% (active); in assay [6], 98.8% (active).

For `CC(CCC(=O)O)(CCC(=O)O)C(=O)O`, the growth inhibition in assay [1] is 4.2%; in assay [2], 3.85%; in assay [3], -0.8%; in assay [4], -15.6%; in assay [5] it was 3.7%; in assay [6], -1.9%.

As to `COC(=O)C[C@](O)(CCCC(C)(C)O)C(=O)O[C@@H]1C(OC)=C[C@]23CCCN2CCc2cc4c(cc2[C@H]13)OCO4`, the growth inhibition in assay [1] is 51.2%; in assay [2], 35.4%; in assay [3], 43.2%; in assay [4], 41%; in assay [5], 43.3%; in assay [6], 42.5%.

As to `NC1=CCNN1`, the growth inhibition in assay [1] is 8.7%; in assay [2], -21.9%; in assay [3], 4.1%; in assay [4], 4.1%; in assay [5], 11.3%; in assay [6], 14.4%.

With `COc1ccccc1NC(=O)C1=C(C)NC(C)=C(C(=O)Nc2ccccc2OC)C1c1ccc(N(C)C)cc1`, the growth inhibition was 50.2% in assay [1]; 41.4% in assay [2]; 61.4% in assay [3]; 24.9% in assay [4]; 46.2% in assay [5]; 45% in assay [6].

Turning to `O=C(OC[P+](c1ccccc1)(c1ccccc1)c1ccccc1)c1ccccc1`, the growth inhibition in assay [1] was 44%; in assay [2], 47.1%; in assay [3], 44.9%; in assay [4], 33.8%; in assay [5], 38.6%; in assay [6], 81.2% (active).

Take `CC(Cl)(CO)CCl` (stereo unspecified): the growth inhibition was 5.45% in assay [1]; 9.5% in assay [2]; -2.65% in assay [3]; 4.05% in assay [4]; -6.4% in assay [5]; 2.05% in assay [6].

Regarding `Cc1ccc([N+](=O)[O-])cc1NC(=O)NCCO`, the growth inhibition was 1.15% in assay [1]; 1.6% in assay [2]; -6.3% in assay [3]; -71% in assay [4]; 1% in assay [5]; -1.75% in assay [6].

For `CN(C)C(=O)Nc1cccc(OC(=O)NC2CC2)c1`, the growth inhibition was 4.4% in assay [1]; 16.9% in assay [2]; 26.9% in assay [3]; -8.35% in assay [4]; 19.8% in assay [5]; -4.1% in assay [6].

For the compound `Nc1nc2c(c(-c3cccc(Cl)c3)n1)COC/C2=C\c1cccc(Cl)c1`, the growth inhibition was 26.3% in assay [1]; 20.8% in assay [2]; 25.2% in assay [3]; 20.2% in assay [4]; 25.4% in assay [5]; 24% in assay [6].

(Values after PubChem BioAssay (NCI).)
